# Experimental data as given in the supplement of paper PMC10849652.
# Of roughly 7,900 targets only a part is listed; those with a hit were picked by preference. About 0.6% of all pairs of compound and target were hits. Unmarked numbers belong to inactive results.
# Tests used:
# Assay in all cases: log2 fold change, soluble protein after heating vs DMSO (PISA); higher = thermal stabilisation; K562 cells, 10 uM, 30 min; active = over 0.2 and 3.5 SD of the protein, either way, in both replicates (recomputed)
# [1] = compound: C#Cc1cccc(Nc2ncnc3cc(OCCOC)c(OCCOC)cc23)c1 [erlotinib]
# Outline: (§1)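 K562 cells (2×10^6 cells/mL) were treated with 10 μM compound for 30 min, and aliquots were heated for 3 min over 48°C-58°C. Pooled aliquots were extracted in PBS with 0.5% NP-40 at 4°C, and the supernatant after 21,000xg for 90 min was measured by TMTpro 16plex LC-MS/MS with channel sums equalised. Reported thermal stability, relative to control samples and from duplicates, is a log2 fold change.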
# [2] = compound: C/C(=N\NC(=O)C1=CC(=CC=C1)S(=O)(=O)N2CCOCC2)/C3=C(C=CC(=C3)Cl)O
# Outline: as §1
# [3] = compound: C1=CC(=C(C=C1Cl)C2=NC3=NC=CN=C3C(=N2)NC4=CC=NC=C4)F
# Outline: as §1
# [4] = compound: C1=CC(=CC=C1C2=NC3=C(N2)C=C(C=C3)C(=O)N)OC4=CC=C(C=C4)Cl
# Outline: as §1
# [5] = compound: C1=CC2=C(C=CC(=C2)/C=C\3/C(=O)NC(=NCC4=CC=CS4)S3)N=C1
# Outline: as §1
# [6] = compound: C1=CC2=NC=CN=C2C=C1/C=C/3\C(=O)NC(=O)S3
# Outline: as §1
# [7] = compound: C1=CC=C2C(=C1)C3=NNC4=CC=CC(=C43)C2=O
# Outline: as §1
# [8] = compound: C1CCN(C1)C(=O)NC2=CC=CC(=C2)NC3=NC=C(C(=N3)NCCC4=CN=CN4)Br
# Outline: as §1
# [9] = compound: C1CN(CCC1(CC2=CC=C(C=C2)Cl)N)C3=NC=NC4=C3C=CN4
# Outline: as §1
# [10] = compound: C1=CC=C(C=C1)C2=NC(=C(N2)C3=CC=NC=C3)C4=CC(=C(C=C4)Cl)O
# Outline: as §1
# Sequence of UniProt Q96BI3 (Q96BI3 whole entry, looked up): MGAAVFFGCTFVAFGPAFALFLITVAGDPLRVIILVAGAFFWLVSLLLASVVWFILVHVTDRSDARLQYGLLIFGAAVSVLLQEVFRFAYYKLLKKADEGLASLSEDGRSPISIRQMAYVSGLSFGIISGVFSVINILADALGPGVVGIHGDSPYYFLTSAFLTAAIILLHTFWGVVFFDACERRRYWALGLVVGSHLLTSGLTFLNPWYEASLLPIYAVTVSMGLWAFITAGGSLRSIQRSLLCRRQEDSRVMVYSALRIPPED
# Sequence of UniProt Q13825 (Q13825 whole entry, looked up): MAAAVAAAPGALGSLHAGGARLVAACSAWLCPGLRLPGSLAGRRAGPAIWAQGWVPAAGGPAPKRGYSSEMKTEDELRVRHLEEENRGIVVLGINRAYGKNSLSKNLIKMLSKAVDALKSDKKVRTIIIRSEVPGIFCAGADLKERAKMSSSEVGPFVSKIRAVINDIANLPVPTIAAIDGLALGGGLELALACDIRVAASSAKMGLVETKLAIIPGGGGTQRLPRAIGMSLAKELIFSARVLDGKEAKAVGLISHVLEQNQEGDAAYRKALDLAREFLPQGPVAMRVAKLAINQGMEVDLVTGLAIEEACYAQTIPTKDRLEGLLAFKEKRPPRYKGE
# Sequence of UniProt Q9BUT1 (Q9BUT1 whole entry, looked up): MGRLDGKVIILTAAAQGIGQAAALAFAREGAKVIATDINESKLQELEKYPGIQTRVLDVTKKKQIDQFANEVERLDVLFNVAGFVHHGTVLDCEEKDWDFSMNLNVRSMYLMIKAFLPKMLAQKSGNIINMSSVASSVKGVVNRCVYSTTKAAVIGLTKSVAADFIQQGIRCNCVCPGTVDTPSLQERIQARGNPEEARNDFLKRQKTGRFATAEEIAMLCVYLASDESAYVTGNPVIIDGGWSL
# Sequence of UniProt Q9BTE6 (Q9BTE6 whole entry, looked up): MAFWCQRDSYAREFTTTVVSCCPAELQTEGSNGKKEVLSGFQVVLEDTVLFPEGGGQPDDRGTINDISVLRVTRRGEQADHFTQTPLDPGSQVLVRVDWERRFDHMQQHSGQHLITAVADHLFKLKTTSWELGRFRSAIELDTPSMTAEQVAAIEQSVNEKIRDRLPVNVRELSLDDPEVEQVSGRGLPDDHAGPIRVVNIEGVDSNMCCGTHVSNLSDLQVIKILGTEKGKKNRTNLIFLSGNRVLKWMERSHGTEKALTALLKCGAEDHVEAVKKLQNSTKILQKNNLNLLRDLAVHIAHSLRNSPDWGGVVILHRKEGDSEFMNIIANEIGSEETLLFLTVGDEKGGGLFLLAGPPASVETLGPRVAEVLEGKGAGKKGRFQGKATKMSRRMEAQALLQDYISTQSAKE
# Sequence of UniProt Q15059 (Q15059 whole entry, looked up): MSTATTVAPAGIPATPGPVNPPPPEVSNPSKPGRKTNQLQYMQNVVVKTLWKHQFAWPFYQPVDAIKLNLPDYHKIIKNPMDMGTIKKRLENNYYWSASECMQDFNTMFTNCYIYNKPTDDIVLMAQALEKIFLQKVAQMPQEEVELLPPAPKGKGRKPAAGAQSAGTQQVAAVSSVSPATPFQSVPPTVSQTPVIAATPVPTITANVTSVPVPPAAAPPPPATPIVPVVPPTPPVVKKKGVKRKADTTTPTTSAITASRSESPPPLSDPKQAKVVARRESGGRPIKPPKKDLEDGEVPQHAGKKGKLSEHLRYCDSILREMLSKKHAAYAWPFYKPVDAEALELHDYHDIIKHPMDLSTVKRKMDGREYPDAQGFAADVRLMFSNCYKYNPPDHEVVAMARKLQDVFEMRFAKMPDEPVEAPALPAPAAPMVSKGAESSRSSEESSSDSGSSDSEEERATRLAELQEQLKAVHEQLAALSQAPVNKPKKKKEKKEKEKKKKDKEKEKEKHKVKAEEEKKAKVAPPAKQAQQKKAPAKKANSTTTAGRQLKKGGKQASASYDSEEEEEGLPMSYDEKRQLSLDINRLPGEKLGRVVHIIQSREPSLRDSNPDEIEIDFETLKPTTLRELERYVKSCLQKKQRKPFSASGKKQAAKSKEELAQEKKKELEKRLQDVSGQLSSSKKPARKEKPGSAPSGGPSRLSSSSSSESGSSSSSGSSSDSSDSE
# Sequence of UniProt Q4L235 (Q4L235 whole entry, looked up): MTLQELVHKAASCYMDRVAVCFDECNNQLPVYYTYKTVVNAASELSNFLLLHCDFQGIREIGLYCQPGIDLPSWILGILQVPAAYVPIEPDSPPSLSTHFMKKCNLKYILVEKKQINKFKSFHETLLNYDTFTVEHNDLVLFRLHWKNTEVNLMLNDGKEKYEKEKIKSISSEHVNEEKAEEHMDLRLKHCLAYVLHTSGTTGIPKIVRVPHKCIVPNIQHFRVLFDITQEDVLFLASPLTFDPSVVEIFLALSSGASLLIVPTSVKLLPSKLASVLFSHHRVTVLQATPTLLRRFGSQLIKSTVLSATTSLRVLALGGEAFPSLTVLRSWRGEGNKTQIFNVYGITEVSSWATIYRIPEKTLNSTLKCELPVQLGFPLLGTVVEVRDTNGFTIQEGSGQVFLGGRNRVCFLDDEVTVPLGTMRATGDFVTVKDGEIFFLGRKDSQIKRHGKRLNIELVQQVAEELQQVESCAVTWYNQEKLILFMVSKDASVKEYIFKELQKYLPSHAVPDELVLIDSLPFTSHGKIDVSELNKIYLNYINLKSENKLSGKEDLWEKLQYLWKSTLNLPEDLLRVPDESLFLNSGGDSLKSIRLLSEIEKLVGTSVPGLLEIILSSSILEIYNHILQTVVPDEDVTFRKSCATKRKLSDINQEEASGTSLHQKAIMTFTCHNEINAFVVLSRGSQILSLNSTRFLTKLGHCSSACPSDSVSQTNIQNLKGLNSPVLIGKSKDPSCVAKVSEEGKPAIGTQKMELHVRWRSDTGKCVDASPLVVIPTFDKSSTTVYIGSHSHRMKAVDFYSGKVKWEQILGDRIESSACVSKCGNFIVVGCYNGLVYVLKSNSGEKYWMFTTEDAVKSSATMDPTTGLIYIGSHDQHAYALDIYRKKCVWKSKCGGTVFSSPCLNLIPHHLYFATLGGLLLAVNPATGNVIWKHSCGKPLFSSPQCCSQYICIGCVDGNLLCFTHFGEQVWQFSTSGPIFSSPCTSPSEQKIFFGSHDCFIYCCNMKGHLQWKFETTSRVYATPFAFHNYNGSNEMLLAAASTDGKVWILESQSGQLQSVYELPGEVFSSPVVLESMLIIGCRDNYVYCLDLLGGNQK
# Sequence of UniProt P40617 (P40617 whole entry, looked up): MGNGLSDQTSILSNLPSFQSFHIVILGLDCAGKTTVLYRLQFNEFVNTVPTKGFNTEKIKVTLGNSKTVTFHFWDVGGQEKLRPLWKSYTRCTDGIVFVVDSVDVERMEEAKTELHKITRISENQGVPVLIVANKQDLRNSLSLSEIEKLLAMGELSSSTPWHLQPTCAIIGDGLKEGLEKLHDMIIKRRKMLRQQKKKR
# Sequence of UniProt P53367 (P53367 whole entry, looked up): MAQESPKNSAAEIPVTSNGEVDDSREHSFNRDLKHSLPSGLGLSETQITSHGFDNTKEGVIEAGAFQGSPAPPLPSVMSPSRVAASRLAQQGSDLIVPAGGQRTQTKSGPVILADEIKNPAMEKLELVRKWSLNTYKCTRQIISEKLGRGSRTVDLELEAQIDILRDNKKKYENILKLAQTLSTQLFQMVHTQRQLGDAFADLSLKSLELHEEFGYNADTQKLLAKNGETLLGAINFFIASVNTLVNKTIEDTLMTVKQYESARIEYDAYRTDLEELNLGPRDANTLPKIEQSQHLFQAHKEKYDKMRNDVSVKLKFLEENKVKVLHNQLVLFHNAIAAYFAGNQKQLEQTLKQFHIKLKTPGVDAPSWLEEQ
# Sequence of UniProt Q9H6S1 (Q9H6S1 whole entry, looked up): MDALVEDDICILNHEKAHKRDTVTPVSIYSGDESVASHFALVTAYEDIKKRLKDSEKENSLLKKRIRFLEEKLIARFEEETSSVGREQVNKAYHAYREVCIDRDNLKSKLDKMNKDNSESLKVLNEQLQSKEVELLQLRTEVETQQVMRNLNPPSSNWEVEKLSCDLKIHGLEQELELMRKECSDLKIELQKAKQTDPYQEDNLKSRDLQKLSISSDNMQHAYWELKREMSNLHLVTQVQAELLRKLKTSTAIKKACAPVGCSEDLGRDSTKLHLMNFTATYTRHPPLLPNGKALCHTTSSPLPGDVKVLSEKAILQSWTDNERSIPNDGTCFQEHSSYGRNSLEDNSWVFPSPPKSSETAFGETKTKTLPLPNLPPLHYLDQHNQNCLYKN
# Sequence of UniProt Q9NX38 (Q9NX38 whole entry, looked up): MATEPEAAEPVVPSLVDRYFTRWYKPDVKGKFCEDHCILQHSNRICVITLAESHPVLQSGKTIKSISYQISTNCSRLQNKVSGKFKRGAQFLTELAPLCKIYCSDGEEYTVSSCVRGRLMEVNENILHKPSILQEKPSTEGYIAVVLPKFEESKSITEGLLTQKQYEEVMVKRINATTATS
# Sequence of UniProt Q9UKU0 (Q9UKU0 whole entry, looked up): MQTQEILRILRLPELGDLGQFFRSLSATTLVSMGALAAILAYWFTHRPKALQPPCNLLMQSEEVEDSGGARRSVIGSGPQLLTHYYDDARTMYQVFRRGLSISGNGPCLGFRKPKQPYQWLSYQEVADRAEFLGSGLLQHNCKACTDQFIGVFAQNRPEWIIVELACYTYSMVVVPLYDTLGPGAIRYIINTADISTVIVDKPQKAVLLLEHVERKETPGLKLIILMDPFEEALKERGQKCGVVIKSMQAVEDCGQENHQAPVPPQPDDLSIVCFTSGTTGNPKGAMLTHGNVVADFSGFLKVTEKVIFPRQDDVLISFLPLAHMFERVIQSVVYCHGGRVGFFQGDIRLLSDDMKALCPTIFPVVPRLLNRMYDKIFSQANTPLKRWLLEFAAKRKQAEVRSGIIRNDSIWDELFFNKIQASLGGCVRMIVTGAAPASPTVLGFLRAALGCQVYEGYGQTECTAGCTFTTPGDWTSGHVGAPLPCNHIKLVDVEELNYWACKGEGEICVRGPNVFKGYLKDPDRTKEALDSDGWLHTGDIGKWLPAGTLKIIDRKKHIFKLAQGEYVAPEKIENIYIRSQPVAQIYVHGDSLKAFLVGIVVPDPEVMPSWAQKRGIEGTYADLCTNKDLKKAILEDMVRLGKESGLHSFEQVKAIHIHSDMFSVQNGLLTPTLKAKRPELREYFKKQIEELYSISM
Target,log2 fold change [1],log2 fold change [2],log2 fold change [3],log2 fold change [4],log2 fold change [5],log2 fold change [6],log2 fold change [7],log2 fold change [8],log2 fold change [9],log2 fold change [10]
ACP1 (UniProt P24666),0.149,0.06,0.035,-0.066,0.224,-0.059,0.109,-0.001,-0.015,
ARHGAP1 (UniProt Q07960),-0.039,0.014,0.025,0.021,0.038,0.021,-0.011,0.002,0.019,0.021
AAMP (UniProt Q13685),0.025,-0.032,0.006,-0.003,0.042,0.074,0.003,-0.006,0.085,-0.007
ACOX3 (UniProt O15254),0.158,-0.157,-0.068,0.007,-0.122,-0.026,0.071,0.153,0.054,
ACP1 isoform 2 (UniProt P24666),0.072,0.011,0.038,0.024,0.029,-0.008,0,0.004,-0.039,-0.018
AARSD1 (UniProt Q9BTE6),0.131,-0.415,,0.054,-0.063,-0.117,0.197,,,
BRMS1 (UniProt Q9HCU9),,-0.656 (active),0.075,,0.09,,-0.041,0.024,0.119,
BDH2 (UniProt Q9BUT1),-0.003,0.204,,0.184,-0.031,-0.005,0.103,,,0.085
AP2S1 (UniProt M0QZ21),,,,,,,,-0.625,0.21,
"BRAF, A0A2R8Y8E0",0.073,0.15,,0.083,-0.248,,-0.047,-0.235,-0.26,-0.987 (active)
ANGEL1 (UniProt Q9UNK9),,,,,,0.161,,-0.149,0.092,-0.107
ATP6V0A1 (UniProt Q93050),,,,,,0.187,,,,
BAP18 isoform 3 (UniProt Q8IXM2),0.02,,,-0.146,,,,-0.039,-0.015,
ADD1 isoform 4 (UniProt P35611),,,0.169,,,-0.019,,,,
ATXN3 isoform 1 (UniProt P54252),0.082,0.107,,0.038,-0.042,0.082,-0.115,-0.073,-0.002,-0.038
ADD2 isoform 9 (UniProt P35612),,,,,,-0.025,,,,0.203
AASDH (UniProt Q4L235),0.113,,0.037,0.048,,0.158,,-0.058,0.034,0.003
AZI2 (UniProt Q9H6S1),-0.039,,,-0.211,,0.009,,-0.025,0.04,-0.012
ARHGAP4 isoform 2 (UniProt P98171),0.042,-0.338,,0.033,0.121,-0.209,-0.061,-0.117,0.015,-0.016
ACSL6 isoform 1 (UniProt Q9UKU0),-0.066,,0.02,0.025,,-0.083,,-0.03,0.04,-0.061
ARL4A (UniProt P40617),,0.009,,,0.35,-0.053,0.047,,,

Target,log2 fold change [1],log2 fold change [2],log2 fold change [3],log2 fold change [4],log2 fold change [5],log2 fold change [6],log2 fold change [7],log2 fold change [8],log2 fold change [9],log2 fold change [10]
ACTR3B (UniProt Q9P1U1),-0.033,,,0.073,,,,-0.012,0.145,-0.078
BRD2 isoform 2 (UniProt P25440),-0.552,,,0.204,-0.073,0.367,0.137,-0.08,-0.002,
ARMC8 isoform 6 (UniProt Q8IUR7),-0.145,0.081,,-0.168,-0.075,0.078,-0.067,,,
ABITRAM (UniProt Q9NX38),,0.084,0.029,,0.018,0.023,0.034,-0.037,0.018,-0.05
AUNIP isoform 2 (UniProt Q9H7T9),-0.023,0.066,,0.297,0.083,,0.027,0.041,0.066,
BAIAP2 isoform 4 (UniProt Q9UQB8),,,,,,,,-0.16,-0.048,
AUH (UniProt Q13825),0.155,0.042,,-0.035,-0.122,0.112,0.065,-0.028,0.059,0.039
ALDH2 isoform 2 (UniProt P05091),,-0.197,-0.106,,0.6,0.07,0.131,0.208,0.032,-0.263
ADAMTS5 (UniProt Q9UNA0),0.186,-0.518 (active),,-0.124,0.171,0.012,0.043,-0.06,0.113,0.072
ANK2 (UniProt Q01484),-0.089,-0.173,,-0.028,0.325,-0.059,-0.031,-0.126,-0.131,0.011
APOH (UniProt P02749),-0.214,-0.028,,0.051,-0.026,0.069,-0.092,0.188,0.09,-0.1
AP2M1 (UniProt C9JTK4),,-0.114,0.036,,0.322,0.172,-0.12,0.084,-0.065,
ADPRH (UniProt P54922),-0.021,,-0.047,-0.047,,0.008,,0.141,-0.065,-0.011
ARFIP1 isoform 2 (UniProt P53367),0.106,,-0.064,-0.051,,-0.06,,,,
AKNA (UniProt Q7Z591),-0.147,,,0.195,,,,,,
ARRDC1 (UniProt Q8N5I2),-0.079,,-0.075,0.038,,-0.05,,-0.03,-0.066,0.042
APH1A (UniProt Q96BI3),0,-0.046,,0.052,0.073,0.048,-0.09,-0.188,0.071,
BRD3 (UniProt Q15059),-0.282,-0.072,,0.061,-0.021,0.071,0.059,-0.163,-0.024,0.128
ADD3 isoform 2 (UniProt Q9UEY8),,0.171,-0.049,,0.057,,0.047,-0.016,0.034,0.009
ATXN7L3 isoform 2 (UniProt Q14CW9),0.069,-0.31,,0.071,0.025,0.159,-0.037,,,-0.122
